SMILES strings stand for the structures. The panel holds about 83,000 compounds, 20% with a hit somewhere; the sample as a whole holds those more often.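 For each line, cells grew in 96-well plates with the test compound present at a single concentration for 48 hours.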 A number with no mark means an inactive call. Activity calls are given as the source filed them. Rule for the calls: active = growth percent below 10; inactive = the rest.

This note sets out measurements from PubChem BioAssay (NCI).

Experiment in all cases: NCI-60 one-dose screen, 48 h (100 = growth as untreated, 0 = no growth, -100 = all killed)
Details in all cases: 10 µM unless noted

For assay [1], the system named is SR leukemia.
Assay [2] has as its system RPMI-8226 leukemia.
Assay [3] relates to OVCAR-8 ovarian.
Assay [4] has as its system OVCAR-5 ovarian.
Assay [5] relates to OVCAR-4 ovarian.
The test system of assay [6] is SK-OV-3 ovarian.
Assay [7] concerns IGROV1 ovarian.
For assay [8], the system named is OVCAR-3 ovarian.
In assay [9] the test system is HS 578T breast.
For assay [10], the system named is NCI/ADR-RES ovarian.

Turning to `COc1cc(OC)c(/C=C/C(=O)c2c(O)cc(OC)c(C3CCN(C)CC3)c2OC)c(OC)c1`, the growth in assay [1] is -22.2% (active); in assay [2], -45.3% (active); in assay [3], 1.17% (active); in [4], -29.8% (active); in [5] it was 19.3%; in assay [6], -79.7% (active). Also, the growth in [7] was 29.1%; in assay [8], -51.1% (active); in assay [9] it was -46.2% (active); in assay [10], -19.3% (active).
For `Cn1c2c(c3ccc(Cl)c(Cl)c31)C(C#N)C(C)(C)NC2=O` (stereo not given), the growth in assay [1] was 66%; in assay [2], 72.1%; in assay [3] it was 95.1%; in [4], 77.7%; in assay [5] it was 89.6%; in assay [6], 105%. In addition, the growth in assay [7] was -5.28% (active); in [8] it was 71.3%; in assay [9] it was 34.1%; in assay [10], 81.6%.
`CCN1C(=O)N(CC)C2C1NN=c1s/c(=C\c3ccc(C(F)(F)F)cc3)c(=O)n12` (stereo not given): the growth in assay [1] is 12.2%; in assay [2], 9.95% (active); in assay [3], -2.79% (active); in assay [4], 26.7%; in assay [5] it was 46%; in assay [6], 36.5%. In addition, the growth is 18.7% in assay [7], 3.24% (active) in assay [8], 18.4% in assay [9] and 2.84% (active) in [10].
As to `COc1cc(/C=C2\CN(S(=O)(=O)c3ccccc3)C/C(=C\c3cc(CN4CCCCC4)c(O)c(OC)c3)C2=O)cc(CN2CCCCC2)c1O`, the growth was -18.6% (active) in assay [1]; -34.9% (active) in assay [2]; -25% (active) in assay [3]; -66.6% (active) in assay [4]; -69.8% (active) in assay [5]; 108% in assay [6]. Also, the growth was -51.8% (active) in assay [7], -86.9% (active) in [8], 0.476% (active) in assay [9] and 5.04% (active) in assay [10].
Take `COc1cccc(Nc2ncnc3cc(NC(=O)CCl)ccc23)c1`: the growth in assay [1] was -23.3% (active); in [2] it was -44.8% (active); in [3], -36.6% (active); in [4] it was -82.2% (active); in assay [5], -59.5% (active); in [6] it was -15.9% (active). Further, the growth in assay [7] is -64.7% (active); in assay [8], -82.9% (active); in [9] it was -15.4% (active); in assay [10], -26.4% (active).
In the case of `CN(C)S(=O)(=O)Oc1ccc(-c2sc3cc(OS(=O)(=O)N(C)C)ccc3c2C(=O)c2ccc(OCCN3CCCCC3)cc2)cc1`, the growth in assay [1] is -20.2% (active); in [2], 38.1%; in assay [3], 43.8%; in assay [4] it was 78.4%; in [5] it was 49.7%; in assay [6], 62.4%. Further, the growth in assay [7] was 81%; in [8] it was 69.3%; in [9], 59.7%; in assay [10] it was 72.3%.
Take `N#Cc1cccc(C2C3=C(COC3=O)N(CCO)c3cc4c(cc32)CCC4)c1` (stereo not given): the growth in assay [1] was 14.8%; in [2], 19.3%; in assay [3] it was 5.25% (active); in [4] it was 43.5%; in assay [5], 56.4%; in [6], 32.1%. Further, the growth was 22.5% in [7], -10.5% (active) in [8], 28.2% in assay [9] and 2.04% (active) in [10].
As to `COc1cccc(NCc2nnc(Nc3ccc(Cl)cc3)c3ccccc23)c1`, the growth is -24.5% (active) in assay [1]; -28.1% (active) in assay [2]; 3.02% (active) in [3]; 8.44% (active) in [4]; 17.2% in [5]; -11.9% (active) in assay [6]. For the same molecule, the growth in assay [7] is 1.51% (active); in assay [8], -53.6% (active); in assay [9], 0.542% (active); in assay [10], -5.42% (active).
In the case of `CCOC(=O)c1cnc2c(N=Nc3ccc(OC)cc3)c(N)nn2c1N`, the growth is 112% in assay [1]; 104% in [2]; 102% in assay [3]; 110% in assay [4]; 111% in [5]; 108% in [6]. The growth is 93.7% in assay [7], 113% in [8], 104% in [9] and 98.9% in assay [10].
As to `O=C(CN1CCCCCC1)Nc1nc2ccc(NCc3ccc(Cl)cc3)cc2s1`, the growth in assay [1] is 97.2%; in assay [2] it was 79.3%; in assay [3] it was 95.3%; in assay [4] it was 98.6%; in assay [5], 96.3%; in assay [6], 107%. For the same molecule, the growth is 98.4% in assay [7], 104% in assay [8], 98% in assay [9] and 106% in assay [10].
For `CC(=O)c1ccc(Nc2nccc(-c3ccc4ccccc4c3)n2)cc1`, the growth in assay [1] is 42.6%; in assay [2], 90%; in assay [3] it was 96.6%; in assay [4], 99.8%; in assay [5] it was 105%; in assay [6] it was 99.3%. In addition, the growth was 86.3% in assay [7], 99.3% in assay [8], 86.2% in assay [9] and 84% in assay [10].
For `C=C1C(=O)O[C@H]2[C@H]1CC/C(COC(=O)/C=C/C(=O)OC/C1=C/CC[C@@]3(C)O[C@H]3[C@H]3OC(=O)C(=C)[C@@H]3CC1)=C\CC[C@@]1(C)O[C@@H]21`, the growth in assay [1] is 7.6% (active); in assay [2], -15.2% (active); in assay [3], 62.7%; in [4] it was 88.8%; in [5] it was 86.2%; in assay [6] it was 110%. The growth is 87.6% in assay [7], -0.457% (active) in assay [8], 90.2% in [9] and 96.5% in assay [10].
In the case of `C#CCNC(=O)[C@]1(C)CCC[C@@]2(C)[C@H]1CC=C1C=C(C(C)C)CC[C@@H]12`, the growth in [1] is 105%; in [2], 103%; in assay [3], 113%; in [4], 113%; in assay [5] it was 101%; in assay [6], 104%. Also, the growth is 99.3% in assay [7], 106% in [8], 106% in assay [9] and 104% in assay [10].
In the case of `CC1=CCC(OC(=O)C(C)(C)CC(O)(C(C)O)C(O)C2(C)C=CC(Cc3ccc(C(C)C)cc3)(C(C)C)CC2)(C(C)C)CC1` (stereo not given), the growth was 99% in [1]; 108% in assay [2]; 104% in assay [3]; 94.9% in [4]; 102% in assay [5]; 107% in assay [6]. Further, the growth in assay [7] is 95.5%; in [8], 102%; in [9], 101%; in [10] it was 98.2%.
For the molecule `C=C(C)[C@@H]1CC[C@]2(COC(C)=O)CC[C@]3(C)[C@H](CC[C@@H]4[C@@]5(C)CCCN(C(C)=O)C(C)(C)[C@@H]5CC[C@]43C)[C@@H]12`, the growth is -35.6% (active) in [1]; -6.5% (active) in [2]; 48.6% in assay [3]; 59.2% in assay [4]; 50.7% in assay [5]; 111% in assay [6]. Further, the growth in assay [7] is 57.6%; in [8] it was 88.3%; in assay [9] it was 73.3%; in assay [10], 66.9%.
Turning to `C#CCn1cnc2cnc(Nc3cccc(NC(=O)C=C)c3)nc21`, the growth was 4.73% [6.25 µM] (active) in assay [1]; -14% [6.25 µM] (active) in assay [2]; 84.1% [6.25 µM] in [3]; 101% [6.25 µM] in assay [4]; 90.8% [6.25 µM] in [5]; 52.4% [6.25 µM] in assay [6]. Also, the growth in [7] was 75.2% [6.25 µM]; in assay [8] it was 104% [6.25 µM]; in assay [9], 74.5% [6.25 µM]; in [10] it was 98.6% [6.25 µM].
As for `CCN1C(=O)N(CC)C2C1NC(=S)N2/N=C/c1ccc(C(F)(F)F)cc1` (stereo not given), the growth in [1] is 28.4%; in assay [2], 76.8%; in [3], 86.8%; in assay [4], 81.3%; in [5], 72.7%; in assay [6] it was 79%. For the same molecule, the growth was 60.6% in assay [7], 64.8% in [8], 66.2% in assay [9] and 69.5% in assay [10].
As to `COc1ccc(C(=O)/C=C/c2ccc(Cl)cc2)cc1S(=O)(=O)Nc1c(N)nc(SC)[nH]c1=O`, the growth is 9.2% (active) in [1]; 10% in [2]; 10.8% in assay [3]; 86.3% in [4]; 66.7% in [5]; 97.4% in assay [6]. In addition, the growth in [7] was 40.1%; in assay [8], 10.1%; in assay [9], 81.4%; in assay [10], 97.5%.
`O=C1Nc2ccccc2C1(c1c[nH]c2ccccc12)c1c[nH]c2ccccc12`: the growth in assay [1] was 77.1%; in assay [2], 77.5%; in assay [3], -9.32% (active); in [4], 65.4%; in assay [5], -25.2% (active); in assay [6], 72.8%. Further, the growth in assay [7] was 8.3% (active); in assay [8], -47.2% (active); in assay [9], -17.9% (active); in assay [10], 27.1%.
`COc1ccccc1N(C(C)=O)C1=C(Cl)C(=O)c2ccccc2C1=O`: the growth was -13.9% (active) in assay [1]; -19.2% (active) in assay [2]; 19.1% in [3]; 23.1% in [4]; 22.4% in assay [5]; 17.6% in assay [6]. For the same molecule, the growth in [7] is 13.8%; in [8] it was -23.3% (active); in [9] it was 42.7%; in assay [10], 0.618% (active).
Consider `Cc1ccc(-c2nc3nc(-c4ccccc4)nc(N4CCCN(S(C)(=O)=O)CC4)c3o2)cc1`, for which the growth in assay [1] is 30.8%; in [2], 92.5%; in [3], 50.7%; in assay [4], 92.5%; in assay [5], 48.2%; in assay [6], 81.3%. The growth in assay [7] was 75.7%; in assay [8] it was 83.4%; in assay [9], 86.5%; in assay [10] it was 56.2%.
Regarding `COC(=O)CC[C@@H]1O[C@@H](c2ccc(F)cc2)[C@@H](O)[C@H]1O`, the growth in assay [1] was 96.6%; in [2] it was 101%; in assay [3], 112%; in [4], 90.2%; in assay [5] it was 115%; in assay [6], 101%. The growth in assay [7] is 113%; in [8], 104%; in assay [9] it was 94.1%; in assay [10] it was 104%.
In the case of `CC(C)(C)c1cc(Cl)c(O)c(CNCCO)c1`, the growth in assay [1] is 103%; in assay [2] it was 113%; in assay [3], 110%; in assay [4], 112%; in [5], 104%; in assay [6] it was 110%. Moreover, the growth in assay [7] was 117%; in assay [8], 111%; in [9], 82.7%; in [10], 109%.
For `O=C(Nc1ccccc1O)c1ccc(CNC(=O)c2ccsc2Nc2ccnc(C(F)(F)F)c2)cc1`, the growth in assay [1] is 22%; in assay [2], -1.09% (active); in assay [3] it was 18.4%; in [4], 44.3%; in assay [5] it was 47.3%; in assay [6] it was 49.1%. Also, the growth in assay [7] was 31.9%; in [8], 21.6%; in assay [9], 4.47% (active); in assay [10], 8.13% (active).
With `Cc1ccc(/C=C(\C#N)n2nnc3cc(F)c(F)cc32)cc1`, the growth in assay [1] is 7.33% (active); in [2], 4.53% (active); in assay [3], 6.79% (active); in assay [4], -4.62% (active); in [5] it was 46%; in assay [6], 53.6%. The growth in assay [7] is 2.76% (active); in assay [8], 7.86% (active); in assay [9], 36.1%; in [10], 12.9%.
Turning to `C=C1CC[C@@H]2C(C)(C)[C@@H](O)CC[C@@]2(C)[C@@H]1COc1ccc2ccc(=O)oc2c1`, the growth in assay [1] was 73.2%; in [2] it was 50.7%; in assay [3], 83.4%; in assay [4], 117%; in assay [5] it was 67.5%; in assay [6] it was 112%. Besides, the growth was 95.3% in [7], 78.3% in assay [8], 101% in [9] and 61.7% in assay [10].
